# Experimental data: PubChem BioAssay
# Where “and” joins values, the source holds several entries; their conditions need not be identical. Identical values can stand only once. Calls of active or inactive are those of the source.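 Rule for the calls, unless noted: active = compounds whose cell count with miR-34 switched on is under 0.7 times the count with it off; inactive = the rest.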
# Assays:
# [1] = viability loss with induced miR-34 in A549 – imaging, A549 dox-inducible miR-34, nuclei and caspase counts, primary screen (AID 1347080); conditions: A549 miR-34 inducible, Hoechst nuclei count, 48 h
# [2] = MELAS cybrid and Rieske KO viability enhancers – cell-based, MELAS cybrids, Rieske KO mouse fibroblasts, CellTiter-Glo, primary screen (AID 1508586;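 active = mean z-score across replicates of 1.96 or higher in either the MELAS or the Rieske mutant cell line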;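 note: z relative to plate mean and SD of compound and empty wells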); conditions: low glucose
# [3] = stronger effect = lower value, cell number ratio, induced over uninduced
# [4] = measured here: relative caspase fold change +Dox/-Dox
# [5] = measured here: total cells with miR-34 induction, stronger effect = lower value
# [6] = measured here: total cells without miR-34 induction
# [7] = MELAS cybrid survival, CellTiter-Glo 48 h, stronger effect = higher value
# [8] = Rieske KO mouse fibroblast survival, CellTiter-Glo 72 h
# Note: test concentration not given here.
SMILES,"fold change [1, 3]","fold change [1, 4]","cell count [1, 5]","cell count [1, 6]","z-score [2, 7]","z-score [2, 8]"
CN(C)CCCSc1ccccc1NC(=O)/C=C/c1ccccc1,0.891 (inactive) and 1.14 (inactive),0.895 and 0.508,7810 and 9010,8770 and 7880,0.109 (inactive),-0.0543
O=C(O)c1cc(=O)c2ccccc2o1,0.884 (inactive),1.39,8030,9090,-0.239 (inactive),-0.17
Nc1ccc(S(=O)(=O)Nc2nccs2)cc1,0.93 (inactive) and 0.957 (inactive) and 0.871 (inactive),1.04 and 0.824 and 4.44,8630 and 7440 and 10900,9270 and 7780 and 12500,-0.000944 (inactive) and 0.344 (inactive),-0.264 and 0.18
Cc1ccc(C(=O)c2ccc(CC(=O)O)n2C)cc1,0.916 (inactive) and 0.846 (inactive) and 0.923 (inactive),1.2 and 2.52 and 1.03,9430 and 10400 and 9670,10300 and 12300 and 10500,0.498 (inactive) and 0.311 (inactive),0.161 and -0.684
CCCCOc1cc(C(=O)NCCN(CC)CC)c2ccccc2n1,0.83 (inactive) and 0.969 (inactive) and 0.813 (inactive),0.865 and 0.646 and 1.83,7720 and 7790 and 10400,9300 and 8040 and 12800,-0.328 (inactive) and -0.63 (inactive),-0.208 and 0.449
C[C@@H]1C[C@H]2[C@@H]3C[C@H](F)C4=CC(=O)C=C[C@]4(C)[C@@]3(F)[C@@H](O)C[C@]2(C)[C@@]1(O)C(=O)CO,0.863 (inactive),1.53,6000,6940,0.578 (inactive),0.936
Cc1cc(=O)[nH]c(=S)[nH]1,0.999 (inactive) and 0.935 (inactive),0.275 and 0.458,8050 and 11700,8060 and 12500,0.105 (inactive),-0.199
CCN(CC)CCOC(=O)C(Cc1cccc2ccccc12)CC1CCCO1 (stereo not given),0.845 (inactive) and 0.836 (inactive),1.23 and 5.94,9000 and 10700,10700 and 12800,0.101 (inactive),-0.0853
Cc1[nH]c(C)c(Cl)c(=O)c1Cl,0.869 (inactive) and 0.865 (inactive),4.77 and 1.49,11500 and 9370,13300 and 10800,-1.24 (inactive),-1.35
Cc1c(C(N)=O)cc([N+](=O)[O-])cc1[N+](=O)[O-],1.04 (inactive),1.27,8930,8590,-0.219 (inactive),-0.175
COc1ccc(C(=O)NCc2ccc(OCCN(C)C)cc2)cc1OC,0.832 (inactive) and 1.01 (inactive) and 0.841 (inactive),0.68 and 1.38 and 1.73,8010 and 10500 and 9070,9630 and 10400 and 10800,0.424 (inactive) and 1.16 (inactive),-0.0117 and -0.161
Cc1c(Nc2ncccc2C(=O)O)cccc1C(F)(F)F,0.839 (inactive) and 0.931 (inactive) and 0.832 (inactive),1.09 and 0.676 and 4.07,7890 and 7810 and 10300,9410 and 8390 and 12400,-0.0893 (inactive) and -0.97 (inactive),0.0703 and 0.938
CCN1CCCC(OC(=O)C(c2ccccc2)c2ccccc2)C1 (stereo not given),0.985 (inactive) and 0.905 (inactive),0.865 and 4.46,9410 and 10800,9550 and 11900,0.463 (inactive),-0.154
O=c1cc[nH]c(=S)[nH]1,0.917 (inactive),0.54,7500,8180,-0.297 (inactive),-0.0433
OC(CCN1CCCCC1)(c1ccccc1)c1ccccc1,0.941 (inactive),1.61,9230,9810,-1.04 (inactive),-0.829
CCCCc1nc(Cl)c(CO)n1Cc1ccc(-c2ccccc2-c2nn[nH]n2)cc1,0.884 (inactive) and 0.804 (inactive),0.724 and 6.97,7690 and 9920,8690 and 12300,-0.213 (inactive) and 0.409 (inactive),-0.0146 and 0.701
CCCCCCCCCCCCCCCCOP(=O)([O-])OCC[N+](C)(C)C,1 (inactive) and 0.955 (inactive),0.961 and 1.28,5900 and 10200,5890 and 10700,-0.744 (inactive),-0.431
CCCCNc1c(C(=O)OCC)c(C)nc2c1cnn2CC,1.09 (inactive) and 0.956 (inactive) and 0.928 (inactive),1.73 and 0.694 and 0.876,9150 and 8740 and 7780,8430 and 9140 and 8370,2.27 (active),1.7
NC(N)=NCCN1CCCCCCC1,0.903 (inactive) and 0.92 (inactive),1.86 and 0.829,8660 and 10700,9590 and 11600,-0.808 (inactive),0.402
O=C1c2cccc(O)c2C(=O)c2c(O)cccc21,0.868 (inactive),4.67,9530,11000,0.3 (inactive),0.397

SMILES,"fold change [1, 3]","fold change [1, 4]","cell count [1, 5]","cell count [1, 6]","z-score [2, 7]","z-score [2, 8]"
O=C1c2ccccc2C(=O)c2c1ccc(O)c2O,0.918 (inactive),1.48,8090,8800,-0.0543 (inactive),-0.449
OCC(O)CN1CCN(c2ccccc2)CC1 (stereo not given),0.91 (inactive) and 0.902 (inactive) and 0.934 (inactive),1.09 and 0.695 and 0.504,7870 and 8950 and 8400,8650 and 9930 and 8990,-0.14 (inactive) and -0.167 (inactive) and 0.182 (inactive),-0.169 and -0.218 and 0.0795
Nc1ccc(S(=O)(=O)Nc2ccc(Cl)nn2)cc1,0.789 (inactive) and 0.924 (inactive),1.6 and 3.43,7930 and 11400,10000 and 12300,0.0891 (inactive),0.0567
Nc1nc2c(c(=O)[nH]1)N(C=O)C(CNc1ccc(C(=O)N[C@@H](CCC(=O)O)C(=O)O)cc1)CN2 (stereo not given in full),0.908 (inactive) and 0.841 (inactive),0.756 and 0.824,9140 and 10900,10100 and 12900,-0.42 (inactive),0.152
CCOC(=O)NNc1nncc2ccccc12,0.882 (inactive),0.778,8120,9200,-0.647 (inactive),-0.171
CCN(CC)CCNc1ccc(CO)c2sc3ccccc3c(=O)c12,0.933 (inactive) and 0.872 (inactive),1.29 and 1.89,3110 and 3390,3340 and 3880,4.63 (active),0.873
O=c1ccc2ccccc2o1,0.91 (inactive) and 0.88 (inactive),0.575 and 1.07,7780 and 10900,8550 and 12300,-0.266 (inactive),-0.22
CC(=O)Nc1ccc(OCC(O)CNC(C)C)cc1 (stereo not given),0.852 (inactive) and 0.959 (inactive),1.35 and 1.11,8450 and 10300,9920 and 10700,0.00127 (inactive) and -0.285 (inactive),-0.287 and 0.516
C[N+]12CCC(CC1)C(OC(=O)C(O)(c1ccccc1)c1ccccc1)C2 (stereo not given),0.841 (inactive) and 0.859 (inactive),1.4 and 1.29,8530 and 9960,10100 and 11600,0.605 (inactive),-0.405
CCCCN(CCCC)CCCOC(=O)c1ccc(N)cc1,0.866 (inactive) and 0.888 (inactive),2.02 and 4.13,8920 and 11400,10300 and 12800,0.278 (inactive),-0.637
CCOc1ccc(NC(C)=O)cc1,0.886 (inactive) and 0.916 (inactive),1.49 and 0.787 and 3.07,9560 and 7800 and 11500,10800 and 8520 and 12600,-0.475 (inactive) and -0.0201 (inactive),-0.108 and 0.061
CCCCC1(COC(=O)CCC(=O)O)C(=O)N(c2ccccc2)N(c2ccccc2)C1=O,0.884 (inactive),1.12,8700,9850,0.542 (inactive),0.234
NC(N)=Nc1nc(CSCC/C(N)=N/S(N)(=O)=O)cs1,0.977 (inactive) and 0.894 (inactive) and 0.942 (inactive),1.04 and 0.96 and 0.999,10400 and 8060 and 10100,10600 and 9010 and 10700,0.33 (inactive) and 1.06 (inactive),0.0847 and 0.907
Nc1ccc(C(=O)NCC(=O)O)cc1,0.905 (inactive) and 0.867 (inactive) and 0.907 (inactive),1.12 and 0.765 and 3.35,9600 and 8480 and 12000,10600 and 9780 and 13300,-0.372 (inactive) and 0.514 (inactive),-0.0832 and -0.331
Cc1[nH]cnc1CN1CCc2c(c3ccccc3n2C)C1=O,0.98 (inactive),1.07,9740,9940,0.685 (inactive),0.531
COc1c2occc2c(OC)c2c(=O)cc(C)oc12,0.924 (inactive),1.18,8440,9130,-0.15 (inactive),-0.129
COc1cc(C)nc(-n2nc(C)cc2OC)n1,0.917 (inactive) and 1.02 (inactive),1.25 and 2.09,8860 and 9160,9670 and 8950,0.813 (inactive),0.154
Oc1c(Cl)cc(Cl)c(Cl)c1Cc1c(O)c(Cl)cc(Cl)c1Cl,1.05 (inactive) and 0.85 (inactive),2.17 and 2.72,2100 and 2440,2010 and 2860,-0.483 (inactive),0.0864
CC(C)NCC(O)c1ccc2ccccc2c1 (stereo not given),0.951 (inactive) and 0.938 (inactive) and 0.885 (inactive),0.594 and 1.29 and 1.16,8750 and 8620 and 9710,9200 and 11000,0.654 (inactive) and -0.419 (inactive),-0.347 and -0.52
CC(Oc1c(Cl)cccc1Cl)C1=NCCN1 (stereo not given),0.89 (inactive) and 0.878 (inactive) and 0.898 (inactive),0.839 and 1.76 and 1.47,9080 and 9420 and 9240,10200 and 10700 and 10300,-0.146 (inactive) and 0.131 (inactive),-0.104 and -1.04
